Drawing on PubChem BioAssay (NCATS), this text covers Potency for 24 compounds.

Results filed as inconclusive are left out. Where a call stands in place of a potency, no number is given. The source made the active and inactive calls. Calls follow the shape of the dose curve; as a rule, active = well fitted cell-killing curve with a large enough effect; inconclusive = small, poorly fitted or top-dose-only effect, or effect the other way; inactive = no such curve, though single readings can be large or run the other way.
Potency is read from the fitted curve at half-maximal effect.

This assay in a line: Quantitative High-Throughput drug screen in 47 multiple myeloma cell lines against the NCATS MIPE library collection: OCIMY1_PLB cell viability assay (AID 1918979). Also: nearly all actives have a fitted effect of over 35% in size. The following applies: OCI-MY1 myeloma viability, CellTiter-Glo ATP, 48 h; series mostly up to 45.8 µM. The source says:
PI: Beverly A. Mock Ph.D.
Laboratory of Cancer Biology and Genetics,
Center for Cancer Research, National Cancer Institute,
National Institute of Health, Bethesda, Maryland
Drug resistance and disease progression are common in multiple myeloma (MM) patients, underscoring the need for new therapeutic combinations. […] We hypothesized that effective combinations would reduce MYC expression and enhance p16 activity. […] These preclinical data identify potentially useful drug combinations for evaluation in drug-resistant MM and reveal potential mechanisms of combined drug sensitivity.
Described herein is the primary MIPE qHTS used to cherrypick compounds. Validated compounds were then further tested for potential synergistic activiy.
[1] Peat TJ, Gaikwad SM, Dubois W, Gyabaah-Kessie N, Zhang S, Gorjifard S, Phyo Z, Andres M, Hughitt VK, Simpson RM, Miller MA, Girvin AT, Taylor A, Williams D, D'Antonio N, Zhang Y, Rajagopalan A, Flietner E, Wilson K, Zhang X, Shinn P, Klumpp-Thomas C, McKnight C, Itkin Z, Chen L, Kazandijian D, Zhang J, Michalowski AM, Simmons JK, Keats J, Thomas CJ, Mock BA. Drug combinations identified by high-throughput screening promote cell cycle transition and upregulate Smad pathways in myeloma. Cancer Lett. 2023 Aug 1;568:216284. doi: 10.1016/j.canlet.2023.216284. Epub 2023 Jun 24. PMID: 37356470; PMCID: PMC10408729.
SEQUENCE No. (e.g., 1, 2, 3, etc.); […] (e.g., Cells, Incubation, Reagent, etc.); VALUE and DESCRIPTION.
1; Cells; 5 uL; white, solid bottom 1536-well Greiner assay plate.
2; Compounds; 23 nL; Kalypsis pin tool (Wako USA) equipped with a 1536-well pin head to transfer to the assay plates.
3; Incubation; 48 hours; 37C incubation.
4; Reagent;5uL; CellTiter Glo (Promega).
5; Detector; 425V; Luminescence; Viewlux PerkinElmer.
NOTES (numbers refer to Sequence numbers above)
1. The cell-based screening methods employed in this study were like those previously published. Briefly, the corresponding myeloma cell lines were screened in 1,536-well plates with 500 cells, 5-uL per well for inhibition of cell viability (assessed by measuring ATP levels with CellTiterGlo).
2. NCATS MIPE 4.0 library of approved and investigational drugs were added using the Kalypsis pin tool. Wells treated with DMSO only for 100% viability and media only for 0% viability were used as controls.
3. The assay plates were covered and incubated for 48 hours in a 37C, 5% CO2 incubator with controlled humidity.
4. After 48 hours, CellTilter-GloTM luminescent substrate mix (Promega) reagent was added to the assay plate and plates we incubated for 5 min at room temperature.
5. Signal was measured as median relative luminescence units on a ViewLux (PerkinElmer) multiplate reader.
[1] Heske CM, Davis MI, Baumgart JT, Wilson K, Gormally MV, Chen L, Zhang X, Ceribelli M, Duveau DY, Guha R, Ferrer M, Arnaldez FI, Ji J, Tran HL, Zhang Y, Mendoza A, Helman LJ, Thomas CJ. Matrix Screen Identifies Synergistic Combination of PARP Inhibitors and Nicotinamide Phosphoribosyltransferase (NAMPT) Inhibitors in Ewing Sarcoma. Clin Cancer Res. 2017 Dec 1;23(23):7301-7311. doi: 10.1158/1078-0432.CCR-17-1121. Epub 2017 Sep 12. PMID: 28899971; PMCID: PMC6636827.
In the case of `O=C1CC[C@@]2(O)[C@H]3Cc4ccc(O)c5c4[C@@]2(CCN3CC2CC2)[C@H]1O5`, the Potency result is “inactive”.
To `Cc1cccc(C)c1NC(=O)CN1CCCC1=O` belongs “inactive”; to `N[C@@H](Cc1ccc(N(CCCl)CCCl)cc1)C(=O)O`, 16.6 µM (active).
For `COc1ccc2c(c1OC)CN1CCc3cc4c(cc3C1C2)OCO4` (centres undefined) the value was “inactive”.
For `COc1ccc(C(CN(C)C)C2(O)CCCCC2)cc1` (centres undefined) the value was “inactive”.
For `Cn1cc(C2=C(c3cn(C4CCN(Cc5ccccn5)CC4)c4ccccc34)C(=O)NC2=O)c2ccccc21`, the Potency result is “inactive”.
As to `C[C@@H]1[C@@H](CC(C[C@H]2O[C@@H]3O[C@]4(C)CC[C@@H]5[C@H](C)CC[C@@H]([C@H]2C)[C@@]35OO4)C[S+](=O)([O-])c2ccc(COC(=O)N(C)C)cc2)O[C@@H]2O[C@]3(C)CC[C@H]4[C@H](C)CC[C@@H]1[C@@]24OO3` (some centres undefined), the Potency is 0.187 µM (active).
Turning to `COC1(CS(=O)c2ccccc2)CCN(CCc2c[nH]c3ccc(F)cc23)CC1` (centres undefined), the Potency result was “inactive”.
For `Cc1cc(SCc2sc(-c3ccc(C(F)(F)F)c(F)c3)nc2C)ccc1OCC(=O)O`, the Potency result was “inactive”.
Consider `C#CCN(C)[C@H](C)Cc1ccccc1`, for which the Potency entry is “inactive”.
To `COC[C@@H](NC(C)=O)C(=O)NCc1ccccc1` belongs “inactive”; to `C[C@@H]1O[C@@H](O[C@H]2C[C@@H](O)[C@]3(CO)[C@H]4[C@H](O)C[C@]5(C)[C@@H](C6=CC(=O)OC6)CC[C@]5(O)[C@@H]4CC[C@]3(O)C2)[C@H](O)[C@H](O)[C@H]1O`, 0.0209 µM (active); to `COc1ccc(C(=O)c2c(C)n(CCN3CCOCC3)c3ccccc23)cc1`, “inactive”.
As for `Fc1ccc(C(OCCN2CCN(CCCc3ccccc3)CC2)c2ccc(F)cc2)cc1`, the Potency is 26.4 µM (active).
`CNCC(O)c1ccc(O)cc1` (centres undefined): the Potency entry was “inactive”.
To `O=C(O)C(=O)c1cn(Cc2ccccc2)c2ccc(-c3ccc(OC(F)(F)F)cc3)cc12` belongs “inactive”; to `CCCC(C)(COC(N)=O)COC(=O)NC(C)C` (centres undefined), “inactive”; to `CN1CCN(C(=O)O[C@H]2c3nccnc3C(=O)N2c2ccc(Cl)cn2)CC1`, “inactive”.
Consider `CNC(=O)N1N=C(c2ccc(N)cc2)c2cc3c(cc2CC1C)OCO3` (centres undefined), for which the Potency result is “inactive”.
With `CC1=C2C[C@@H]3[C@@H](CC=C4C[C@@H](O)CC[C@@]43C)[C@@H]2CC[C@]12O[C@H]1C[C@H](C)CN[C@H]1[C@H]2C`, the Potency result is “inactive”.
For the compound `CC(C)CC(N(C)C)C1(c2ccc(Cl)cc2)CCC1` (centres undefined), the Potency result was “inactive”.
Regarding `O=c1[nH]c2ccccc2n1CCCN1CCC(n2c(=O)[nH]c3cc(Cl)ccc32)CC1`, the Potency result was “inactive”.
With `CNC(=O)c1ccc(N2C(=S)N(c3ccc(C#N)c(C(F)(F)F)c3)C(=O)C23CCC3)cc1F`, the Potency entry was “inactive”.
In the case of `CN(C)CCc1ccc(O)cc1`, the Potency entry was “inactive”.
